The list is not random: actives were taken first. Their share in the collection is about 4%.
Rv3671c protease – Rv3671c (M. tuberculosis) protease inhibition; inhibition, % at 5.96 µM; hit rate 0.048% among 320,000; AID 2606; in the data active means inhibition above about 38%;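 further: extracellular domain of Rv3671c used as enzyme; 0% = enzyme with DMSO and 100% = no enzyme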
Mtb betalactam – beta-lactam sensitization of Mtb H37Rv; hit rate 0.27% among 330,000; inhibition, % at 25 µM; AID 434955; M. tuberculosis H37Rv growth with meropenem, percent inhibition; call rule not given here;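 further: growth measured after seven days incubation then overnight dye step; 0% = bacteria only wells and 100% = bacteria with antibiotic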
UGM FP inh – inhibitors of M. tuberculosis UDP-galactopyranose mutase; purified UGM, fluorescence polarization probe displacement; inhibition, % at 10 µM; hit rate 0.06% among 320,000; in the data active means inhibition above about 10%, passing the limit was not always enough
RecA intein inh – Mtb RecA intein splicing inhibition | P9WHJ3 | inhibition, % (test concentration not listed) | hit rate 0.75% among 290,000 | cell-free RecA intein splicing, fluorescence; in the data active means inhibition above about 30%;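 further: 0% = vehicle wells and 100% = reference inhibitor control wells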
GDH-TPI counter-1 – counter-screen for M. tuberculosis FBA inhibitors: GDH-TPI coupled enzymes; GDH-TPI coupled enzyme counterscreen, NADH absorbance; inhibition, % at 4.8 µM; hit rate 1.2% among 360,000; in the data active means inhibition above about 30%;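 further: 0% = DMSO wells and 100% = wells lacking the enzyme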
FBA Mtb inh – Mtb fructose-bisphosphate aldolase inhibition; AID 588726; purified M. tuberculosis FBA, fluorescence read-out; inhibition, % at 1 µM; hit rate 2.3% among 360,000;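 further: 0% = vehicle and 100% = reference inhibitor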
Target sequence (P9WQA3 whole entry, looked up): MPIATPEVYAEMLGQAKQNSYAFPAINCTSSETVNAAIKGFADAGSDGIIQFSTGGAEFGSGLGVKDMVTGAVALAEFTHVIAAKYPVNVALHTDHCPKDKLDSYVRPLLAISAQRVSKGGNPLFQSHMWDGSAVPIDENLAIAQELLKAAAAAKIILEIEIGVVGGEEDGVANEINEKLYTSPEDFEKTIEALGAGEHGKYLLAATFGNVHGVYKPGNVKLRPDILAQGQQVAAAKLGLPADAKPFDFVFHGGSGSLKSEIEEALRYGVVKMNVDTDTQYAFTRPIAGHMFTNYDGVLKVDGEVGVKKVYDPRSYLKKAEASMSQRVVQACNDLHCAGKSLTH
Mtb FBA confirm – Mtb FBA inhibition, confirmed; shares compounds with FBA Mtb inh; purified M. tuberculosis FBA, fluorescence read-out; inhibition, % at 1 µM; hit rate 78% among 5,600;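 further: 0% = vehicle wells and 100% = reference inhibitor wells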
GDH-TPI counter-2 – GDH-TPI inhibition counter-screen for FBA inhibitors | GDH-TPI coupled enzyme counterscreen, fluorescence | shares compounds with FBA Mtb inh | hit rate 81% among 5,600 | inhibition, % at 1 µM | AID 652141; in the data active means inhibition above about 10%
* marks the source's active call; other numbers are inactive results; u = inconclusive; x = not tested or not shown; + = active, no number. Unless noted, no stated cut-off is given here; in the data, active means inhibition above about 27%; inactive means the rest.

SMILES	Rv3671c protease	Mtb betalactam	UGM FP inh	RecA intein inh	GDH-TPI counter-1	FBA Mtb inh	Mtb FBA confirm	GDH-TPI counter-2
CCn1c(=O)c2cc(C(=O)NCC(OC)OC)sc2c2ccccc21	-6	-1	3	0	16	61*	+	179*
CC1(C)CC(=O)C2=C(C1)N(CCN1CCOCC1)C1=C(C(=O)CC(C)(C)C1)C2c1cccc(Cl)c1	6	-10	2	-173	14	30*	3	2
CC[C@H](C)[C@H](NC(=O)c1ccc(Cl)cc1)C(=O)OCC(=O)c1c(N)n(C)c(=O)n(C)c1=O	4	-1	0	x	-5	-2	x	x
COc1ccc(CCN(C)C(=O)c2cc(=O)c3ccccc3o2)cc1OC	3	2	0	-1	3	50*	-22	-18
Cc1cc(/C=N/n2cnnc2)c(C)n1-c1ccccc1	4	43	3	-4	7	11	x	x
COc1cccc(N2CC(NS(=O)(=O)c3ccc4ccccc4c3)CC2=O)c1 (stereo not given)	-5	-4	1	1	7	-1	x	x
COc1ccc(C(=O)Nc2ccc3nc4n(c(=O)c3c2)CCCCC4)cc1OC	x	x	x	x	-8	-2	x	x
CN(C)CCNC(=O)c1ccc(-c2cnn(C)c2)c2ccoc12	x	x	x	x	4	85*	104*	94*
Cc1ccc(C(c2nc3ccccc3[nH]2)n2c(-c3ccccc3)nc3ccccc32)cc1 (stereo not given)	x	x	x	x	x	28*	8	-1
CCOC(=O)C1=C(COC(=O)C2CC(=O)N(c3ccc(C)cc3)C2)NC(=O)NC1C (stereo not given)	-3	-4	-1	0	4	65*	138*	89*
CCC(=O)NC(c1ccco1)c1cc(Cl)c2ccccc2c1O (stereo not given)	-3	2	1	x	12	30*	79*	56*
O=C(CNc1ccc(Br)cc1)c1ccc(Br)s1	-3	-1	0	5	6	1	x	x
Cc1c(NC(=S)N/N=C/c2ccc(N(C)C)cc2)c(=O)n(-c2ccccc2)n1C	8	-4	2	-5	33*	33*	116*	88*
Cc1nn2c(=O)cc(COC(=O)c3c(F)cccc3Cl)nc2s1	2	-8	x	x	7	5	x	x
O=C1c2ccccc2NC(c2ccccc2)N1CCCN1CCOCC1 (stereo not given)	-2	-6	-2	-2	9	48*	123*	107*
O=C(CSc1nc2ccccc2nc1SCC(=O)N1CCCCC1)N1CCCCC1	-4	-2	-2	0	19	5	x	x
Cc1nc2ccc(-c3nc4ccccc4o3)cc2[nH]1	-4	6	-2	-1	13	50*	63*	56*
Cc1c(OC(C)C(=O)NCC(O)c2ccccc2)ccc2c3c(c(=O)oc12)CCCC3 (stereo not given)	0	0	2	3	21	48*	+	197*
C=CCCC(=O)N1C[C@H]2CON(C)[C@H]2C[C@H]1c1cccc(Oc2ccccc2)c1	x	x	x	x	-12	-1	x	x
COc1ccc(C2C(C#N)=C(C)NC3=C2C(=O)CC(C)(C)C3)cc1 (stereo not given)	-7	-3	-1	-31	13	17	x	x
CC(=O)c1ccc(S(=O)(=O)N(C)CCCC(=O)NCc2ccc3c(c2)OCO3)cc1	x	x	x	x	9	84*	144*	96*
Cc1ccc(-n2nc3ccc(N)cc3n2)cc1Cl	-14	-2	3	-59	6	28*	59*	47*
O=C(NCC(F)(F)F)c1ccc(S(=O)(=O)N2CCN(C(=O)C3CCCO3)CC2)cc1 (stereo not given)	6	-4	3	x	-4	-3	x	x
COC(=O)c1ccc(-c2nc(CN3CCC(C(=O)N4CCOCC4)CC3)c(C)o2)cc1	-8	u	-4	-1	-3	48*	47*	37*
O=C(c1ccc2nc(-c3ccccc3)c(-c3ccccc3)nc2c1)N1CCCCC1	8	30	1	11	15	34*	93*	64*
SMILES	Rv3671c protease	Mtb betalactam	UGM FP inh	RecA intein inh	GDH-TPI counter-1	FBA Mtb inh	Mtb FBA confirm	GDH-TPI counter-2
Cc1nc2scc(C)n2c(=O)c1S(=O)(=O)NC(C)c1ccccc1 (stereo not given)	2	2	-2	-2	27	37*	40*	37*
Cc1sc2nc(-c3ccccn3)[nH]c(=O)c2c1-c1ccccc1	-7	91	-1	0	7	31*	46*	37*
CC1(C(=O)NS(=O)(=O)c2ccc(F)cc2F)CCN1C(=O)c1cccc(F)c1 (stereo not given)	x	x	x	x	4	6	x	x
COc1ccc(C)cc1NC(=O)Nc1ccncc1	5	2	0	0	6	2	x	x
Cc1ccc(CN(C)C(=O)COc2ccc(S(=O)(=O)N3CCCC3)cc2[N+](=O)[O-])c(C)c1	2	-5	-4	x	10	5	x	x
CC(=O)NCCOc1nc(N2CCCCC2)nc(N2CCCCC2)n1	-7	-6	1	1	-2	0	x	x
Cc1ccc2c(c1)Sc1c(ccc3ccccc13)N2	-6	22	2	7	16	4	x	x
COC(=O)C1=CN(CCOC23CC4CC(CC(C4)C2)C3)C=C(C(=O)OC)C1c1ccsc1	-1	-3	2	-23	-1	63*	101*	85*
CCOC(=O)N1CCN(Cc2nc3cc(NC(=O)CC)ccc3n2C)CC1	2	2	1	0	2	6	x	x
CCOc1ccc(C(=O)Nc2ccc3nc(N4CCN(CC)CC4)cc(C)c3c2)cc1	-4	42	-2	2	15	3	x	x
Cc1cccc(C(=O)NCC(=O)N2CCN(S(=O)(=O)c3cc(C)ccc3C)CC2)c1	8	-16	0	5	-3	7	x	x
CCOC(=O)c1c(-c2ccc(Cl)cc2)cn2ccccc12	-2	-7	-2	-3	24	64*	+	172*
Cc1ccc2nc(N3C(=O)CNC3=S)sc2c1	4	80	3	1	21	-1	x	x
O=C(Nc1nnc(C2=COCCO2)o1)c1ccc([N+](=O)[O-])cc1	-1	83	1	3	11	2	x	x
Cc1ccc(S(=O)(=O)N2CCN(C(=O)COC(=O)CNC(=O)c3ccccc3F)CC2)c(C)c1	x	x	x	x	6	3	x	x

Screens as filed in PubChem BioAssay.
